The campaign covered roughly 360,000 compounds. About 7,300 (2%) were called active. This excerpt belongs to a sample that is enriched for actives. A number with no mark means an inactive call. Rule as the data show it: active = inhibition above about 50%; inactive = the rest.
Test: blockers of TWEAK-induced Fn14 reporter activity – luciferase reporter cells, uHTS, primary screen (AID 1159606)
Conditions: TWEAK-stimulated Fn14 reporter cells, luciferase luminescence, 8 h; at 10 µM; stronger effect = higher value
In the case of `c1cc(-c2ccc3[nH]ccc3c2)n2ccnc2c1`, the inhibition is reported as -2.85%.
`O=C(Nc1ccccn1)C1CCN(S(=O)(=O)c2ccc3c(c2)OCCO3)CC1` showed an inhibition of -16%.
Work on `Cc1cc(C)cc(NC(=O)N2CCC(NC(=O)c3ccc(F)cc3)CC2)c1` yielded an inhibition of -39.6%.
For `Cc1ccc2c(c1)NC(=O)[C@@]1(C)[C@@H](c3ccccc3)[C@H]3COc4ccc(Cl)cc4[C@@H]3N1C2=O`, the inhibition was 15.4%.
Compound `C=CCC[C@H](CCCCC)OC(=O)/C=C/[C@H](O)[C@@H](O)C[C@@H](O)CC=C` has an inhibition of 2.69%.
In the case of `CCC(C)N1C(=O)S/C(=C/c2ccc(Sc3nc4ccccc4[nH]3)o2)C1=O` (centres undefined), the inhibition is reported as 69.5% (active).
For `CCC(c1nnnn1-c1ccc2c(c1)OCCO2)N1CCN(c2ccc(C(F)(F)F)cn2)CC1` (centres undefined), the inhibition was 30.4%.
For `CC1(C)Oc2ccc3ccc(=O)oc3c2/C(=N/O)C1=O`, the inhibition was 3.76%.
For `FC(F)(F)c1ccccc1Cc1c(-c2ccccc2)nc2c3ccccc3ccn12`, the inhibition was 8.37%.
With `CCOC(=O)[C@]12CCCC=C1N(Cc1ccc3c(c1)OCO3)C(=O)[C@H](CC(=O)N1CCN(C(=O)c3ccco3)CC1)C2` the inhibition was 10.3%.
Compound `Cc1ccc(F)cc1S(=O)(=O)Nc1cccc(C(=O)N2CCCC(C(N)=O)C2)c1` (centres undefined) has an inhibition of -7.05%.
Work on `CC(C)[C@H](NC(=O)c1ccccc1F)C(=O)Nc1cccc(S(=O)(=O)N2CCOCC2)c1` yielded an inhibition of 12.8%.
For `O=C(O)c1ccc2c(c1)C(=O)N(c1ccc(/C=C/C(=O)c3ccccc3)cc1)C2=O`, the inhibition was 75.5% (active).
Work on `Cc1cccc(NC(=S)NCCc2ccc(F)cc2)c1C` yielded an inhibition of 3.93%.
Compound `Fc1ccc2nc(-c3ccccc3)nc(SCc3nnc(-c4ccccc4)o3)c2c1` has an inhibition of 1.42%.
For `COc1ccc(-c2ccc3[nH]c4c(c3c2)CCN2C[C@H]3[C@H](C)ON(C)[C@H]3C[C@@H]42)cc1`, the inhibition was 76.2% (active).
`O=C(Cc1ccc(S(=O)(=O)N2CCOCC2)s1)Nc1ccc(Br)c(C(F)(F)F)c1` showed an inhibition of 17.8%.
For `CC(Oc1ccc(Cl)cc1)c1ccnn1S(C)(=O)=O` (centres undefined), the inhibition was 8.92%.
Work on `O=C(OC1CCOC1=O)c1cccc(S(=O)(=O)Nc2ccc(F)cc2)c1` (centres undefined) yielded an inhibition of 2.12%.
In the case of `C=CCOC(=O)C1=C(C)NC(C)=C(C(=O)OCC=C)C1c1cccs1`, the inhibition is reported as 20.3%.
In the case of `CC(=NCc1ccco1)c1c(C(F)(F)F)[nH]n(-c2nc3ccccc3s2)c1=O`, the inhibition is reported as 75.8% (active).
In the case of `CN1CCN(c2ccc3c(c2)OC[C@H](Cc2ccccc2)NS3(=O)=O)CC1`, the inhibition is reported as -3.51%.
Work on `CC(C)(C)c1cc(NC(=O)NN2CCOCC2)nn1-c1c(Cl)cc(Cl)cc1Cl` yielded an inhibition of 4.79%.
`COc1cccc(-n2c(SCC(=O)NC3CCS(=O)(=O)C3)nc3ccccc3c2=O)c1` (centres undefined) showed an inhibition of 6.23%.
With `O=C(Cc1ccccc1)Nc1ccc(NC(=O)c2cccnc2)cc1` the inhibition was 2.31%.
With `CCN1CCC2(CC1)N=C(c1ccc(F)cc1)C(=S)N2C(=O)c1ccc(C)cc1` the inhibition was 42.7%.
For `CN(Cc1ccc(F)cc1)C(=O)CN1C(=O)c2ccccc2S1(=O)=O`, the inhibition was 7.88%.
With `Cc1cc(C)c(S(=O)(=O)NN=C2c3ccccc3[C@H]3Cc4csc[n+]4[C@@H]23)c(C)c1` the inhibition was 13.8%.
`C=CC1=C(C(=O)O)N2C(=O)[C@@H](NC(=O)/C(=N\OCC(=O)O)c3csc(N)n3)[C@H]2SC1` gave an inhibition of 14.2%.
Compound `Cc1nnsc1C(=O)Nc1cccc(Cl)c1C` has an inhibition of -11.4%.
With `CC(=O)c1c(C)[nH]c(C(=O)COC(=O)c2cccc(S(=O)(=O)N(C)c3ccccc3)c2)c1C` the inhibition was 101% (active).
`C=CCSc1nnc2c(n1)-c1cccc3cccc-2c13` showed an inhibition of -43.7%.
With `C=CCn1c(C)cc(C(=O)CN2C(=O)c3ccccc3C2=O)c1C` the inhibition was 63.3% (active).
`CCC1(CC)NC(=O)N(CC(=O)OCC(=O)c2cc(C)c(C)cc2C)C1=O` showed an inhibition of -7.64%.
For `CCCCn1c(N)c(N(CCOC)C(=O)CSCC(=O)Nc2cccc(C)c2)c(=O)[nH]c1=O`, the inhibition was 4.51%.
`Cn1c(N)c(C(=O)COC(=O)/C=C/c2ccc(OC(F)F)cc2)c(=O)n(C)c1=O` gave an inhibition of -0.1%.
`CC(=O)c1cccc(-c2cnc3c(NC=O)cc(-c4ccc(N(C)C)cc4)cn23)c1` showed an inhibition of 19.9%.
For `CCCc1c(-c2ccccc2F)ncn1Cc1ccccc1OC`, the inhibition was 2.25%.
For `COc1ccc(NC(=O)CN(C)C(=O)CNC(=O)C2CCCCC2)cc1`, the inhibition was -2.69%.
Compound `COc1nc(OC)nc(N(C)CCO)n1` has an inhibition of 5.06%.
Compound `COc1ccc2occ(C(=O)c3ccc(N=C(C)N(C)C)cc3)c2c1` has an inhibition of -30.2%.
For `COC(=O)CNC(=O)c1ccc2c(c1)S(=O)(=O)c1ccccc1C2=O`, the inhibition was 65.4% (active).
In the case of `Cc1nc(-c2ccc(NC(=O)c3cccs3)cc2)cs1`, the inhibition is reported as 69% (active).
With `S=c1[nH]nc(-c2ccco2)n1/N=C/c1ccc(Br)s1` the inhibition was -5.12%.
Work on `Cc1cc(N2C(=O)c3ccc(C(=O)NCc4ccccc4)cc3C2=O)no1` yielded an inhibition of -3.3%.
With `CC1CN/C(=C\C(=O)c2ccc(Br)cc2)C(=O)N1` (centres undefined) the inhibition was 62.2% (active).
`Cc1nccn1CCC1CCCCN1C(=O)CCc1nnc(-c2ccsc2)o1` (centres undefined) gave an inhibition of -14.9%.
Compound `Cc1cc2c(cc1S(=O)(=O)NCc1ccc(Cl)cc1)OCC(=O)N2` has an inhibition of -8.95%.
With `Nc1ccc(C(=O)N2CCN(S(=O)(=O)c3ccc(Cl)cc3)CC2)cc1[N+](=O)[O-]` the inhibition was -5.64%.
Compound `O=C1Nc2ccccc2NC(c2ccc3c(c2)OCO3)=C1N(Cc1ccc(F)cc1)C(=O)c1ccco1` has an inhibition of 9.28%.
For `CC(=O)C1=C(C)NC(C)=C(C(C)=O)C1c1cn(-c2ccccc2)nc1-c1cccs1`, the inhibition was -6.98%.
`Cc1cc(Cl)c2oc(C(=O)NC(C)c3ccncn3)c(C)c2c1` (centres undefined) showed an inhibition of -26.6%.
Compound `Cc1ccc(-c2nc(-c3cccnc3)sc2CC(=O)Nc2ccc(C)c(Cl)c2)cc1` has an inhibition of -0.71%.
Work on `COc1ccc(N(C)C(=O)CCS(=O)(=O)c2cccc3nsnc23)cc1` yielded an inhibition of 36.5%.
`COC(=O)[C@]12CCCCC=C1N(Cc1ccc(Cl)cc1Cl)C(=O)[C@H](CC(=O)NCc1cccc3ccccc13)C2` gave an inhibition of 5.94%.
Compound `Cc1cc(C)cc(OCC(=O)O/N=C(\N)Cc2ccc([N+](=O)[O-])cc2)c1` has an inhibition of -9.61%.
Compound `O=C(OCc1ccccc1F)c1ccc2c(c1)OCCO2` has an inhibition of -12.5%.
With `CCC1(C)NC(=O)N(CC(=O)N2CCN(c3cccc(Cl)c3)CC2)C1=O` (centres undefined) the inhibition was 5.53%.
`Brc1ccc2nc(-c3ccccc3)c(Cc3ccccc3)n2c1` gave an inhibition of -30.1%.
Compound `Cc1oc2c(C)c3oc(=O)c(CC(=O)N[C@@H](CC(C)C)C(=O)N[C@@H](Cc4ccccc4)C(=O)O)c(C)c3cc2c1C` has an inhibition of -9.29%.
With `NC(=O)Nc1ccccc1C(=O)NCCc1ccccc1` the inhibition was 11.8%.
`CC(=O)c1c(C)[nH]c(C(=O)OCC(=O)Nc2c(C)cccc2C)c1C` gave an inhibition of 12.5%.
With `Cc1cc(OCCOc2cccc3cccnc23)c(C)cc1Cl` the inhibition was -15.2%.
With `CCN(CC)P(=O)(/C(Cl)=C\Nc1c(C)n(C)n(-c2ccccc2)c1=O)N(CC)CC` the inhibition was -1.25%.
Work on `COc1ccc(NC(=O)C(Br)C(C)C)cc1` (centres undefined) yielded an inhibition of -6.35%.
`CCCNC(=O)C1(C)CCN(C(=O)c2ccc(F)cc2Cl)C1` (centres undefined) gave an inhibition of 2.61%.
For `O=C(CCc1ccccc1)Nc1cccc(-c2nnc(-c3ccco3)o2)c1`, the inhibition was 52.6% (active).
Compound `CC1CCCC(C)N1/N=C/c1ccccc1OC(F)F` (centres undefined) has an inhibition of -5.12%.
`Cc1ccc(NS(=O)(=O)c2cc3c(cc2C)NC(=O)CO3)cc1` showed an inhibition of 8.45%.
With `O=C(c1ccc(C(F)(F)F)cc1)N1CCC(=O)N([C@H](COCc2ccccc2)Cc2ccccc2)CC1` the inhibition was 13.8%.
For `C=CCn1c(C)cc(C2=NNC(=NCC)SC2)c1C`, the inhibition was 107% (active).
`O=C(c1ccc(Oc2ccc(Cl)cc2)c([N+](=O)[O-])c1)N1CCCC1` gave an inhibition of -4.37%.
With `CCOc1cc(/C=C(/C#N)c2ccc(Cl)cc2)cc(Cl)c1OCC(=O)O` the inhibition was 83.5% (active).
Work on `Clc1ccccc1Nc1nc(NCc2cccs2)nc2ccsc12` yielded an inhibition of 12.1%.
With `Cc1cc(C(=O)COC(=O)CNC(=O)c2ccc(F)cc2)c(C)n1Cc1ccco1` the inhibition was 71.8% (active).
In the case of `CCOc1ccc(NC(=O)c2ccc(NC(=O)CN3C(=O)C(=O)N(CC(C)C)C3=O)cc2)cc1`, the inhibition is reported as -46.8%.
With `COc1ccc(S(=O)(=O)N2CCCCC2)cc1C(=O)NC1CCS(=O)(=O)C1` (centres undefined) the inhibition was 4.36%.
For `O=C(CNC(=O)OCc1ccccc1)Oc1cc2oc(=O)cc(-c3ccccc3)c2cc1Cl`, the inhibition was 66.8% (active).
Compound `COc1ccccc1-n1c(SCC(=O)Nc2ccc(Cl)cc2)nc(O)c(Cc2ccccc2)c1=O` has an inhibition of -7.18%.
`Cc1ccc(NC(=O)c2cc([N+](=O)[O-])ccc2Cl)c(O)c1` showed an inhibition of 2.69%.
With `Cc1cccc(NC(=S)N2CCC(C(=O)c3ccc(F)cc3)CC2)c1` the inhibition was -7.96%.
In the case of `COc1cc2c(=O)n(C)c3ccccc3c2cc1OC`, the inhibition is reported as -37.3%.
In the case of `O=C(O)c1ccccc1CSc1nc2ccccc2s1`, the inhibition is reported as 53.1% (active).
For `NS(=O)(=O)c1ccc(CNC(=O)c2cccc(S(=O)(=O)N3CCc4ccccc43)c2)cc1`, the inhibition was 3.71%.
Compound `CCCCC(CC)C(=O)Nc1ccc(Cl)cn1` (centres undefined) has an inhibition of -8.67%.
For `COc1ccc(C(C#N)=C2C=CC(=NO)c3ccccc32)cc1`, the inhibition was 88% (active).
With `CCCCNC(=O)Cn1nc(C)c(S(=O)(=O)N2CCOCC2)c1C` the inhibition was 10.8%.
With `Cc1c(Br)c([N+](=O)[O-])nn1CC(=O)N1CCN(Cc2ccccc2)CC1` the inhibition was -4.42%.
With `COc1ccc(-c2cn[nH]c2-c2ccc(OC)cc2)cc1` the inhibition was 80.3% (active).
